Assay results: PubChem BioAssay AID720650 (Broad Institute, 2013)
Calls of active or inactive are those of the source. How the calls were made is not given here.

Assay: C difficile toxins, biochemical counterscreen, UDPG substrate absence, confirmatory dose response (AID 720650)
Conditions: series mostly up to 19.5 µM; activity change, negative = inhibition: at the top concentration

SMILES	activity change, negative = inhibition	AC50
CNC(C(=O)c1ccccc1)C(OC)c1cccc([N+](=O)[O-])c1 (centres undefined)	-4.43% (inactive)	
COC(=O)C1=C(c2ccc(F)cc2OCc2ccccc2)C[C@@H]2CC[C@H]1N2C(=O)NCCOc1ccccc1	6.43% (inactive)	
COc1cc(/C=N/NC(=O)CSc2ccccn2)ccc1O	-4.05% (inactive)	
CN1CCN(/N=C/c2c[nH]c3ccccc23)CC1		> 39 µM (inactive)
O=C(NNc1nc2c(F)cccc2s1)C1COc2ccccc2O1 (centres undefined)		0.34 µM (active)
Cc1ccc(S(=O)(=O)N2CC(CBr)=CCC2c2ccccc2)cc1 (centres undefined)		13.9 µM (active)
Cc1cc2c(cc1S(=O)(=O)N(C)c1ccccc1)NC(=O)CO2	-3.43% (inactive)	
CC(=O)NC(Cc1ccccc1)C(=O)Oc1ccc2ccccc2c1 (centres undefined)	-8.77% (inactive)	
CC(=O)c1cccc(-c2ccnc3c2CC(C(=O)NCc2ccccc2)O3)c1 (centres undefined)	-7.26% (inactive)	
CCC(=O)Nc1ccc2c(c1)OC[C@H](C)N(C(=O)NC(C)C)C[C@@H](C)[C@@H](OC)CN(C)C2=O	-2.17% (inactive)	
O=C(CSc1nc2cc(Cl)ccc2s1)c1ccco1		> 39 µM (inactive)
COC(=O)/C=C/C(=O)Nc1ccc(O)c(Cl)c1		13.6 µM (active)
CC(=O)Oc1ccc2nc(/C=C/c3ccccc3)oc(=O)c2c1	-12% (inactive)	
Cc1ccc(-n2c(SCC(=O)O)nc3c(sc(=S)n3-c3ccc(C)c(C)c3)c2=O)cc1		13.7 µM (active)
Cc1ccc(C2=NS(=O)(=O)N(C)C(C(=O)NCc3ccc4c(c3)OCO4)=C2)cc1	-9.33% (inactive)	
Cc1ccc(C)c2c1cc(C)c1nnc(SCC(=O)NCc3ccc4c(c3)OCO4)n12		13.1 µM (active)
COC(=O)C1=C[C@@H](C(=O)OC)[C@@H]2C3=C(C(=O)[C@]2(C)NC(=O)c2ccccc2)[C@H](C)n2c(=O)n(C)c(=O)n2[C@@H]3C1	-11.3% (inactive)	
CC(=O)c1cccc(OCC(=O)c2cc(C)n(-c3cc(C)on3)c2C)c1		12 µM (active)
COc1ccc(C(=O)Nc2ccc3c(c2)C(=O)N(C)[C@@H]2CC[C@H](CC(=O)NCC4CC4)O[C@H]2CO3)cc1	-17.7% (inactive)	
Cc1cccc2sc(NNC(=O)C3COc4ccccc4O3)nc12 (centres undefined)		0.294 µM (active)

SMILES	activity change, negative = inhibition	AC50
CC(=O)c1ccc(Nc2ccc(-c3ccccc3F)nn2)cc1		> 39 µM (inactive)
O=C1/C(=C/c2cccnc2)SC(=NCc2ccccc2)N1Cc1ccccc1	-7.63% (inactive)	
CC[n+]1ccc(/C=C/c2ccc(N(C)C)cc2)c2ccccc21		11.7 µM (active)
CCNC(=O)C[C@H]1CC[C@@H]2[C@H](COc3ccc(NC(C)=O)cc3C(=O)N2C)O1	8.51% (inactive)	
COc1nc(C)cc(C)c1S(=O)(=O)c1ccc(Cl)cc1	-8.33% (inactive)	
O=C1Cc2cc(S(=O)(=O)NCc3ccccc3Cl)cc3c2N1CCC3	6.63% (inactive)	
O=S(=O)(NC1CCCCCCC1)c1ccc(F)cc1	-9.37% (inactive)	
CN(C)c1ccc(Cl)c(NC(N)=S)c1		19.2 µM (active)
O=C(NCc1cccnc1)c1cc(C2CCCCN2S(=O)(=O)c2cccc3cccnc23)on1 (centres undefined)	-13.3% (inactive)	
COc1cccc(C(CNc2ccc(S(=O)(=O)N3CCN(C)CC3)cc2[N+](=O)[O-])N(C)C)c1 (centres undefined)	12.2% (inactive)	
COc1ccc(CNC(=O)c2cc3c(s2)CN(Cc2ccccc2)C3)cc1	-2.76% (inactive)	
CCOCC(=O)Nc1cc(Cl)ccc1C	-3.64% (inactive)	
CNC(=O)C[C@H]1CC[C@@H]2[C@H](COc3ccc(NC(=O)Nc4ccc(C)cc4)cc3C(=O)N2C)O1		> 39 µM (inactive)
COCCNc1cc(N)c([N+](=O)[O-])cc1[N+](=O)[O-]	-5.68% (inactive)	
COc1ccc(Br)cc1C(=O)Nc1ccc(O)cc1		9.64 µM (active)
Oc1ccc(/C=N/n2cc(-c3ccccc3)[nH]c2=S)cc1		6.42 µM (active)
CCOc1ccc(S(=O)(=O)NCc2ccccc2Cl)cc1C(N)=O		> 39 µM (inactive)
Cn1cc(S(=O)(=O)CC(=O)N2CCCc3ccccc32)c2ccccc21	-8.72% (inactive)	
CN(C)c1ccc(NC(=O)/C=C/c2c(Cl)cccc2Cl)cc1	2.86% (inactive)	
